# Compounds without any hit were thinned out: in the full panel of roughly 83,000, 20% have a hit.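 Testing used 96-well plates and a 48-hour single-concentration exposure. Example: -40 means 40% of the starting cells died.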 Calls of active or inactive are those of the source.
# Tested on: SR leukemia
# Assay: NCI-60 one-dose screen, 48 h (100 = growth as untreated, 0 = no growth, -100 = all killed)
# Conditions: 10 µM unless noted
# Method: Growth inhibition of the SR human tumor cell line is measured as a screen for anti-cancer activity. Cells are grown in 96 well plates and exposed to the test compound for 48 hours. Compounds are tested at a single concentration, which is 10^-5 M for most compounds. The reported endpoint is percent growth (GI% or GIPRCNT), where numbers from 0 - 100% represent growth inhibition, and numbers from -100% - 0 represent cell death. For example, a value of 40 represents 60% growth inhibition. A value of 0 means no net growth occurred over the course of the experiment. A value of -40 indicates 40% of cells at the beginning of the experiment died by the end of the experiment. A value of -100 means all cells are dead at the end of the experiment.
# NCI-60 Human Tumor Cell Lines Screen was performed using the standard one-dose NCI protocol, which is described in more detail at https://dtp.cancer.gov/discovery_development/nci-60/default.htm.
# Compounds with GIPRCNT values below 10 were considered active. Activity score was based on GIPRCNT using the following formula: […]
# Score is 0 for GIPRCNT values of 100 or above, 50 for GIPRCNT values of 0, and 100 for GIPRCNT values of -100.
row,Compound,growth
1,Cc1nc(Nc2ncc(C(=O)Nc3c(C)cccc3Cl)s2)cc(N2CCN(CCCNC(=O)COc3ccc(C4CCC(=O)NC4=O)cc3)CC2)n1 (stereo not given),20% (inactive)
2,CN(C)c1nc(NCCNS(=O)(=O)c2ccc(C(=O)/C=C/c3ccc(C(F)(F)F)cc3)cc2)nc(Nc2ccc(F)cc2)n1,-26.2% (active)
3,Cc1ccc(C(=O)CSc2nc3ccc(C)cc3c(=O)n2-c2ccc(F)cc2)cc1,99.7% (inactive)
4,O=C(CN1C(=O)/C(=C/c2ccccc2Cl)SC1=S)N1CCOCC1,34.3% (inactive)
5,O=C(N/N=C/c1ccc(-c2ccc(O)cc2)s1)c1[nH]c2ccc(Br)cc2c1-c1ccccc1,-22.4% (active)
6,O=C(/C=C/c1cccc(OCc2ccc(F)cc2)c1)c1nc2ccccc2[nH]1,-44% (active)
7,Cc1c(C(=O)NNC(=O)c2ccc(Cl)cc2)nnn1-c1ccc(Cl)cc1,84.4% (inactive)
8,Clc1cccc(N/N=C/c2c[nH]c3ccc(Br)cc23)n1,-14% (active)
9,N#Cc1ccc(/C=N/NC(=O)c2[nH]c3ccc(Br)cc3c2-c2ccccc2)o1,4.35% (active)
10,CN1CCc2c(sc3ncnc(N/N=C/c4ccc(Cl)cc4Cl)c23)C1,-16.5% (active)
11,CN(C)c1ccnc(CNCCSC2(c3ccccc3)c3ccccc3C=Cc3ccccc32)c1,-52.6% (active)
12,Cc1ccc(C(SCCNCc2cc(N(C)C)ccn2)(c2ccccc2)c2ccccc2)cc1,-45.1% (active)
13,C=C1CC[C@@H]2[C@]3(C)COC(c4cn[nH]c4-c4cccc(Cl)c4)O[C@@H]3CC[C@@]2(C)[C@@H]1C/C=C1/C(=O)OCC1O (stereo not given in full),14.7% (inactive)
14,O=C1NC(=O)/C(=C/c2ccccc2OCc2cc3ccccc3nc2Cl)S1,105% (inactive)
15,CSc1ccc(C(=O)Nc2ccc3nn(/C(C#N)=C/c4ccccn4)nc3c2)cc1,-3.69% (active)
16,CCCSc1nc(NCCc2c[nH]c3ccccc23)c(C#N)c(-c2ccccc2)n1,8.87% (active)
17,Cc1cc(=O)oc2cc(OCCOc3ccc(/C=C/C(=O)Nc4ccccc4N)cc3)ccc12,26.1% (inactive)
18,COc1cc2c(c(OC)c1OC)C(=O)CC(c1cccc(NC(=O)c3cc(NC(=O)[C@@H](N)CO)ccc3C)c1)O2 (stereo not given in full),100% (inactive)
19,CCCCSc1nc(Nc2ccc(S(N)(=O)=O)cc2)c(C#N)c(-c2cc(OC)c(OC)c(OC)c2)n1,8.85% (active)
20,N/C(=N\N=C\c1ccc([N+](=O)[O-])cc1)c1c(N)nc(=S)[nH]c1-c1ccc(Cl)cc1Cl,76.9% (inactive)

row,Compound,growth
1,O=c1oc2ccccc2cc1-c1csc(N=Nc2c(O)[nH]c3ccc(Cl)cc23)n1,96.3% (inactive)
2,COc1ccc(-c2nc3cc(C)ccc3n2CC(=O)N=Nc2c(O)[nH]c3ccc(Br)cc23)cc1,2.47% (active)
3,C=C1CC[C@@H]2[C@]3(C)COC(c4cn[nH]c4-c4ccc(Br)cc4)O[C@@H]3CC[C@@]2(C)[C@@H]1C/C=C1/C(=O)OCC1O (stereo not given in full),3.62% (active)
4,CC12CC[C@@H]3[C@]4(C)COC(c5cn[nH]c5-c5ccc(Br)cc5)O[C@@H]4CC[C@@]3(C)[C@@H]1CC(C1=CCOC1=O)O2 (stereo not given in full),40.6% (inactive)
5,COc1cc2c(c(OC)c1OC)C(=O)CC(c1cccc(NC(=O)[C@@H](N)CC(C)C)c1)O2 (stereo not given in full),66.9% (inactive)
6,N/N=C(\N)c1c(N)nc(=S)[nH]c1-c1ccc(Cl)cc1Cl,97.3% (inactive)
7,C=CC(=O)Nc1ccc(C)c(Oc2ccc(Cl)cc2)c1,24.3% (inactive)
8,COc1cc2c(c(OC)c1OC)C(=O)CC(c1cccc(NC(=O)c3cc(NC(=O)[C@H](C)N)ccc3Cl)c1)O2 (stereo not given in full),9.41% (active)
9,O=C(O)c1ccc(-c2ccc(/C=N/NC(=O)c3[nH]c4ccc(Br)cc4c3-c3ccccc3)s2)cc1,0.386% (active)
10,Cn1cc(-c2nnc(N)nc2-c2c[nH]c3ccc(F)cc23)c2cccnc21,25.5% (inactive)
11,COc1ccc(NC(=O)Nc2ccc(OCc3ccc(F)cc3)cc2)cc1,78.7% (inactive)
12,COc1cc(-c2cc(-c3cccc(OCC(=O)O)c3)[nH]c(=O)c2C#N)cc(OC)c1OC,83.6% (inactive)
13,CN(C)c1nc(NCCNS(=O)(=O)c2ccc(C3=Nc4c(N)nc(N)nc4NC(c4ccc(F)cc4)C3)cc2)nc(Nc2ccc(F)cc2)n1 (stereo not given),0.331% (active)
14,CCOC(=O)C1=C(N)N(c2ccccc2)C2=C(C(=O)CC(C)(C)C2)C1c1ccc(N2CCOCC2)cc1 (stereo not given),83.8% (inactive)
15,O=C(COc1ccc(NC(=O)Nc2ccc(Cl)c(Cl)c2)cc1)N=Nc1c(O)[nH]c2ccc([N+](=O)[O-])cc12,25.5% (inactive)
16,N#Cc1c(-c2cccc(Cl)c2Cl)cc(-c2ccc3ccccc3c2)[nH]c1=O,67.4% (inactive)
17,CCCCSc1nc(NCCc2c[nH]c3ccccc23)c(C#N)c(-c2ccc(F)cc2)n1,5.24% (active)
18,C#CCOc1cc(N(CC)CC)ccc1C(C(=O)NC(C)(C)C)N(C(=O)C1CCc2cc(F)ccc2O1)c1cc(C)cc(C)c1 (stereo not given),20.4% (inactive)
19,COc1ccc(C2CC(c3ccc(S(=O)(=O)NCCNc4nc(Nc5ccc(F)cc5)nc(N(C)C)n4)cc3)=Nc3c(N)nc(N)nc3N2)cc1 (stereo not given),8.79% (active)
20,CC1(C)CC[C@]2(C(=O)O)CC[C@]3(C)C(=CCC4[C@@]5(C)C[C@@H](O)[C@@H]6OC(c7cccc(Br)c7)OC[C@@]6(C)C5CC[C@]43C)C2C1 (stereo not given in full),30.6% (inactive)

# Reference: PubChem BioAssay (NCI)
